# Screens as filed in PubChem.
# Mdm2-MdmX inh: inhibitors of human Mdm2-MdmX association, primary screen, cell-based, luminescence, split luciferase, SaOS-2, uHTS; Protein Mdm4 (Homo sapiens) + E3 ubiquitin-protein ligase Mdm2 (Homo sapiens), …; inhibition, % at 8 µM; hit rate 3% among 330,000; AID 485346, 2010; SaOS-2 split-luciferase Mdm2/MdmX complementation;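 active = inhibition of at least 50% at 8 µM in the primary screen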
# SKKanGAS inh: S. pyogenes SKKanGAS growth inhibitors in kanamycin, primary screen, streptokinase expression inhibitor project, SKKanGAS strain, BacTiter-Glo luminescence. hit rate 1.3% among 300,000. AID 1662, 2009. 6 h. inhibition, % at 7.5 µM;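 active = mean replicate score, as percent of positive control median, at least 50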;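 note: strain carries kanamycin resistance gene driven by streptokinase promoter and grows in 40 µg/ml kanamycin; loss of luminescence reflects streptokinase promoter inhibition or plain growth inhibition; 0% = median of DMSO wells and 100% = positive control at its reference dose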
# NR3A LBD binder: binders of NR3A ligand-binding domain, primary screen, biophysical, differential scanning fluorimetry, uHTS | hit rate 2.5% among 340,000 | Tm shift relative to glycine control, % at 25 µM | NR3A LBD differential scanning fluorimetry, Tm shift; 0% = protein alone, 100% = glycine-bound protein | Glutamate receptor ionotropic, NMDA 3A (GRIN3A) ligand-binding domain | AID 1259313, 2017;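 active = melting temperature shift of at least 10% of the positive control shift, at one fixed dose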
# Beta apoptosis: inhibitors of cytokine-induced beta cell apoptosis, primary screen, luminescence. INS-1E cytokine-induced death, ATP luminescence, 48 h; percent of positive-control rescue, neutral wells zero. protection from apoptosis, % (test concentration not listed). hit rate 0.8% among 300,000. AID 435005, 2010;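 active = Every replicate reaches about 75%, or at least half do and their mean reaches it too, limit read from the data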;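 note: 0% = cytokine-treated negative control wells and 100% = positive control rescue; higher means more ATP so stronger rescue from cytokine killing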
# CSC inhib: cancer stem cell viability inhibitors, primary screen, luminescence | hit rate 1.1% among 300,000 | AID 2717, 2010 | inhibition, % at 7.5 µM | cancer stem cell-like cells viability; in the data active = inhibition above about 75%; tested in HMLE shEcad cells
# MPTP inh: mitochondrial permeability transition pore inhibitors, primary screen, biochemical, isolated mouse mitochondria, absorbance; hit rate 1.4% among 360,000; Ca2+ swelling absorbance, 30 min; inhibition, % at 10 µM; AID 602449, 2012;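 active = inhibition of 50% or more, scaled per plate between neutral and stimulator controls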;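 note: 0% = DMSO wells given calcium and 100% = 1 mM EGTA wells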
# Mdm2 MdmX conf: Mdm2-MdmX complex disruptors, retested hits, confirmation, luminescence, single concentration | shares compounds with Mdm2-MdmX inh | AID 489028, 2010 | hit rate 55% among 10,000 | inhibition, % at 8 µM | Mdm2-MdmX binding, luminescent assay; in the data active = inhibition above about 40%
# FLuc counter: full-length luciferase signal inhibition, confirmation, counter-screen for Mdm2/MdmX interaction inhibitor project, cell-based, single concentration, SaOS-2; SaOS-2 full-length luciferase counterscreen, luminescence; inhibition, % at 8 µM; hit rate 77% among 6,200; shares compounds with Mdm2-MdmX inh; AID 504607, 2011;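 active = mean inhibition at 8 µM reaching about 37%, which flags the compound as non-specific, limit read from the data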;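 note: p53-null SaOS-2 cells with luciferase driven by a doxycycline-inducible promoter; compound on cells about two nights before reading with doxycycline added after day one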
# * = called active by the depositor; . = no result shown. A selection: hits, their analogues and other compounds. The true share with any hit is near 6.9%.
SMILES,Mdm2-MdmX inh,SKKanGAS inh,NR3A LBD binder,Beta apoptosis,CSC inhib,MPTP inh,Mdm2 MdmX conf,FLuc counter
CC(=O)c1ccc(OCCn2cnc3ccccc32)cc1,2.4,-6.3,-2.9,.,2.5,2.3,.,.
COc1ccccc1NC(=O)CN1CCN(CC(=O)Nc2ccc(Cl)c(C(F)(F)F)c2)CC1,.,.,-5.1,.,.,2.9,.,.
CCOc1ccc(-c2nc(N)ncc2-c2ccccc2)c(O)c1,50.3*,-11.6,-0.3,-1.2,-4.3,0.8,24.8,.
COc1cc(C2C(C#N)=C(N)Oc3cc(O)ccc32)cc2c1OCO2 (stereo not given),57.4*,-3.3,-14.7,-2.1,-1.8,2.0,55.8*,59.3*
COc1ccc2c(c1)-c1c(ssc1=S)C(C)(C)N2S(=O)(=O)c1ccc(C)cc1,58.0*,46.9,-1.4,2.1,65.7,3.1,46.1*,61.3*
CCCCNC1=CC(=O)C(NCCCC)=CC1=O,.,.,0.8,.,.,-1.5,.,.
COc1cccc(/C=N/Nc2ccc(C(=O)O)cc2)c1O,54.3*,26.9,0.7,20.7,24.7,-0.9,23.9,.
CC(C)(C)C(=O)NNC(=O)c1cc(C(C)(C)C)nn1Cc1ccccc1,6.7,2.6,0.5,-8.4,-17.9,1.6,.,.
CN(CCOc1ccccc1)CC(=O)Nc1cccc(C#N)c1,16.9,1.7,2.4,3.7,-8.3,-2.2,.,.
Cc1ccc(NC(=O)Nc2ccnc(-c3cccnc3)n2)cc1,76.1*,6.8,34.0*,-19.1,30.0,0.8,71.2*,67.8*
Cc1c2ccccc2c(C)c2c1ccc1ccccc12,78.6*,.,-2.2,-5.6,25.7,0.8,40.0*,97.7*
Cc1cccc(OCC(=O)Nc2ccc(C(=O)Nc3ccccc3C(=O)O)cc2)c1,.,.,.,.,.,0.0,.,.
COC(=O)c1c(NC(=O)COc2ccc(Cl)cc2)sc2c1CC(C)(C)NC2(C)C,94.9*,67.6*,-2.7,102.3*,10.1,2.1,98.8*,-0.4
O=C(C1=C[C@@H](c2csc3ccccc23)C[C@@H](OCc2ccc(CO)cc2)O1)N1CCN(Cc2ccc3c(c2)OCO3)CC1,53.5*,25.2,-22.2,27.0,62.0,-3.9,46.1*,53.1*
Oc1ccc(N=Nc2ccccc2-c2nn[nH]n2)c(O)c1,12.0,10.2,4.8,.,.,-0.8,.,.
Oc1cccc(NC(=S)N=Nc2c(O)[nH]c3ccccc23)c1,10.5,20.2,-6.7,-5.3,8.8,3.6,.,.
COc1cccc(/C=N/NC(=O)c2nc(-c3ccccc3)cc(-c3ccccc3)n2)c1O,50.8*,29.0,-2.4,8.2,46.1,5.2,20.3,.
CCCn1c(N2CCN(CC(=O)c3c(C)n(C)c4ccc(OC)cc34)CC2)nc2c1c(=O)[nH]c(=O)n2C,54.8*,19.1,-4.4,.,.,-0.4,22.1,.
CC1COc2ccccc2N1C(=O)c1ccc(Cl)cc1 (stereo not given),10.8,2.9,0.9,-9.0,-9.7,1.0,.,.
O=C(NN=Cc1ccccc1C(=O)O)c1cccc(S(=O)(=O)Nc2cccc(C(F)(F)F)c2)c1,29.1,.,-3.0,-1.9,19.2,-0.1,.,.
C=CC[C@H](CC(=O)N(CCO)Cc1ccccc1)C(=O)N[C@H](COC(=O)[C@@H](CC=C)Cc1ccc(F)cc1)Cc1c[nH]c2ccccc12,85.9*,.,-2.5,0.9,7.9,1.6,37.8,71.2*
CCOC(=O)C1=C(CC)Nc2ccccc2N/C1=N\S(=O)(=O)c1ccc2ccccc2c1,16.6,7.7,-1.2,5.2,38.8,7.0,.,.
COC(=O)C1=C(CN2CCCc3ccccc32)NC(=O)NC1c1ccc(F)cc1 (stereo not given),70.3*,20.1,-6.8,-4.3,-1.3,0.1,72.0*,37.5*
